The values below come from PubChem BioAssay (NCATS).

For one test, the system named is GB4. The test is described as follows: qHTS profiling for inhibitors of Plasmodium falciparum proliferation (AID 504749). Particulars: P. falciparum in erythrocytes, SYBR Green DNA, 72 h; series mostly up to 28.7 µM. The gist of the method: (§1)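 SYBR Green fluorescence (ex 485 nm, em 535 nm) reports parasite DNA after 72 h compound exposure of infected red cells at 0.3% parasitemia, 2.5% hematocrit; signal normalized to 0.29 uM artemisinin and vehicle wells.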
A general note: qHTS replaces the single test concentration by a dilution series.

In a further test the test system is HB3. The test is described as above. Particulars: P. falciparum in erythrocytes, SYBR Green DNA, 72 h; series mostly up to 28.7 µM. The gist of the method:
as §1

The subject of a further test is ICS. Described as above. As to conditions: P. falciparum in erythrocytes, SYBR Green DNA, 72 h; series mostly up to 28.7 µM. The gist of the method: as §1
The next test has as its system JCK. Described as above. As to conditions: P. falciparum in erythrocytes, SYBR Green DNA, 72 h; series mostly up to 28.7 µM. The gist of the method: as §1
For the next test, the system named is N140. Described as above. Particulars: P. falciparum in erythrocytes, SYBR Green DNA, 72 h; series mostly up to 28.7 µM. The gist of the method:
as §1

The subject of another test is P93_24. Described as above. As to conditions: P. falciparum in erythrocytes, SYBR Green DNA, 72 h; series mostly up to 28.7 µM. The gist of the method:
as §1

A further test relates to P94_40. Described as above. Particulars: P. falciparum in erythrocytes, SYBR Green DNA, 72 h; series mostly up to 28.7 µM. The gist of the method: as §1
The next test relates to PAD. The description is as above. As to conditions: P. falciparum in erythrocytes, SYBR Green DNA, 72 h; series mostly up to 28.7 µM. The gist of the method:
as §1

The subject of another test is PC15. Described as above. As to conditions: P. falciparum in erythrocytes, SYBR Green DNA, 72 h; series mostly up to 28.7 µM. The gist of the method:
as §1

The next test relates to PC26. The description is as above. As to conditions: P. falciparum in erythrocytes, SYBR Green DNA, 72 h; series mostly up to 28.7 µM. The gist of the method: as §1
The subject of another test is PC49. The test is described as above. Particulars: P. falciparum in erythrocytes, SYBR Green DNA, 72 h; series mostly up to 28.7 µM. The gist of the method: as §1
A further test has as its system SC27B. The test is described as above. As to conditions: P. falciparum in erythrocytes, SYBR Green DNA, 72 h; series mostly up to 28.7 µM. The gist of the method:
as §1

The subject of another test is TAB109. Described as above. Particulars: P. falciparum in erythrocytes, SYBR Green DNA, 72 h; series mostly up to 28.7 µM. The gist of the method:
as §1

The subject of another test is TAB113. Described as above. Particulars: P. falciparum in erythrocytes, SYBR Green DNA, 72 h; series mostly up to 28.7 µM. The gist of the method:
as §1

A further test relates to TAB165. The test is described as above. As to conditions: P. falciparum in erythrocytes, SYBR Green DNA, 72 h; series mostly up to 28.7 µM. The gist of the method: as §1
The test system of another test is W2. The description is as above. As to conditions: P. falciparum in erythrocytes, SYBR Green DNA, 72 h; series mostly up to 28.7 µM. The gist of the method: as §1
For a further test, the system named is HaCat. The test can be described thus: Cytotoxic Profiling of Annotated Libraries Using Quantitative High-Throughput Screening (AID 1296008). For max response: % is set by controls: 0 for no effect and ±100 for the full control effect. As to conditions: Five cell lines viability, CellTiter-Glo ATP luminescence, 48-72 h; max response: stronger effect = lower value. The gist of the method:
(§2)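 Cells exposed to compounds for 48 or 72 hr at 37 degrees Celsius. Viability read as ATP-coupled luminescence with CellTiter-Glo after 10 min at room temperature.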

In a further test the test system is KB-3-1. The description is as above. Particulars: Five cell lines viability, CellTiter-Glo ATP luminescence, 48-72 h; max response: stronger effect = lower value. The gist of the method:
as §2

In a further test the test system is HEK293. The test is described as above. As to conditions: Five cell lines viability, CellTiter-Glo ATP luminescence, 48-72 h; max response: stronger effect = lower value. The gist of the method: as §2
The test system of the next test is CRL-7250. The test is described as above. As to conditions: Five cell lines viability, CellTiter-Glo ATP luminescence, 48-72 h; max response: stronger effect = lower value. The gist of the method:
as §2
Background: In ATP-based viability assays light output follows the ATP content of the culture.

Where “and” joins values, the source holds several entries; their conditions need not be identical. Identical values can stand only once. Results filed as inconclusive are left out. A number with no mark means an inactive call. Calls of active or inactive are those of the source. Calls come from the whole dose curve; as a rule, active = well fitted inhibition curve with a large enough effect; inconclusive = small, poorly fitted or top-dose-only effect; inactive = flat fitted curve, though single readings scatter.
Note: nearly all actives have a fitted effect of over 60% in size.
Potency is the fitted concentration of half-maximal effect.

Take `O=C(Nc1ccc(Br)cc1)c1cc(Br)cc(Br)c1O`: the Potency result in the test on GB4, in the test with HB3, with ICS, with JCK, in the test on N140 and with P93_24 was “inactive” throughout. Further, the Potency result in the test with P94_40, in the test with PAD, with PC15, in the test with PC26, with PC49 and in the test with SC27B was “inactive” each time. Moreover, the Potency entry with TAB109, in the test with TAB113, in the test on TAB165 and with W2 was “inactive” each time. For the same compound, the outcome in the test on HaCat was inactive. The max response with KB-3-1 was -24%.

Consider `COc1cccc(C(=O)CCN[C@@H](C)[C@H](O)c2ccccc2)c1`, for which the call in the test on HaCat was inactive. Also, the max response in the test on KB-3-1 is 25.7%.

With `Clc1ccccc1N1CCNCC1`, the compound was classed as inactive in the test on HEK293 and in the test on HaCat.

For the compound `Cc1nnc2n1-c1ccc(Cl)cc1C(c1ccccc1Cl)=NC2`, in the test on KB-3-1, the max response was 1.66%.

Take `COP(=S)(OC)SCN1C(=O)c2ccccc2C1=O`: the Potency entry in the test with GB4, with HB3, in the test with ICS, in the test on JCK, in the test on N140 and in the test with P93_24 was “inactive” each time. Further, the Potency entry in the test with P94_40, in the test on PAD, with PC15, in the test on PC26, in the test with PC49 and with SC27B was “inactive” in each case. The Potency result in the test with TAB109, with TAB113, in the test with TAB165 and in the test with W2 was “inactive” throughout. In addition, the result in the test on HaCat was inactive. In the test with KB-3-1, the max response was 6.87%.

Take `CCC(C)(C)c1ccc(O)cc1`: the Potency entry with GB4, with HB3, in the test with ICS, in the test on JCK, in the test on N140 and in the test with P93_24 was “inactive” each time. The Potency result in the test with P94_40, with PAD, in the test with PC15, in the test with PC26, in the test on PC49 and with SC27B was “inactive” each time. Moreover, the Potency result in the test on TAB109, in the test on TAB113, in the test on TAB165 and in the test with W2 was “inactive” each time. In addition, the values for the max response in the test on HaCat and with KB-3-1 were 2.15% and 14.4%, respectively.

On to `C[C@H]1[C@@H]2Cc3ccc(O)cc3[C@@]1(C)CCN2C`, for which the max response in the test on CRL-7250 is -7.45%; with KB-3-1, -22%.

For the compound `Clc1ccc2c(c1)C(c1ccccc1)=NCc1nncn1-2`, the Potency entry in the test with GB4, in the test with HB3, in the test with ICS, in the test on JCK, with N140 and in the test with P93_24 was “inactive” throughout. The Potency entry in the test with P94_40, in the test with PAD, in the test with PC15, in the test on PC26, with PC49 and in the test with SC27B was “inactive” each time. For the same compound, the Potency entry in the test with TAB109, with TAB113, in the test with TAB165 and in the test with W2 was “inactive” throughout. In addition, the max response with KB-3-1 is 2.88%.

With `CN=C1CN(O)C(c2ccccc2)=c2cc(Cl)ccc2=N1`, the max response in the test with KB-3-1 is -12.7% and 2.13%.

With `CCCC(C)(COC(N)=O)COC(N)=O`, the Potency entry in the test on GB4, in the test on HB3, in the test with ICS, with JCK, with N140 and in the test on P93_24 was “inactive” each time. The Potency entry in the test on P94_40, in the test with PAD, in the test with PC15, in the test on PC26, in the test on PC49 and in the test with SC27B was “inactive” throughout. Moreover, the Potency result in the test with TAB109, with TAB113 and in the test on TAB165 was “inactive” throughout. In addition, the max response in the test with KB-3-1 was 1.51%.

Take `CCN(CC)CCc1c[nH]c2ccccc12`: the values for the max response with HaCat and with KB-3-1 were -3.07% and -19.3%, respectively.

As to `C[C@]12CCC(=O)C=C1CC[C@@H]1[C@H]3CC[C@](C)(O)[C@@]3(C)CC[C@@H]12`, in the test with HEK293, the Potency is 30.9 µM (active).

Turning to `Cc1nnc2n1-c1ccc(Cl)cc1C(c1ccccc1)=NC2`, the Potency result in the test on GB4, with HB3, in the test with N140, in the test on P93_24, in the test with PAD and with PC15 was “inactive” each time. In addition, the Potency entry in the test with PC26, in the test with PC49, in the test on SC27B, in the test on TAB113 and in the test with TAB165 was “inactive” in each case. For the same compound, the Potency in the test on ICS was 8.91 µM (active); with W2, 4.78 µM (active). The max response with KB-3-1 is -2.21%.

As to `CN1C(=O)CC(=O)N(c2ccccc2)c2cc(Cl)ccc21`, the Potency result in the test on GB4, with HB3, with ICS, in the test on JCK, in the test on N140 and with P93_24 was “inactive” throughout. Also, the Potency result in the test on P94_40, with PAD, with PC15, in the test on PC26, with PC49 and in the test with SC27B was “inactive” in each case. In addition, the Potency entry with TAB109, in the test on TAB165 and in the test with W2 was “inactive” in each case. Also, the max response with KB-3-1 is 9.14%.
